Most compounds without a hit are left out; they make up all but 14% or so of the library.
Giardia FBPA inh: inhibitors of Giardia lamblia fructose-1,6-bisphosphate aldolase; actives 0.71% (n = 290,000); Potency, µM (top dose mostly 59.6 µM), without a hit: top-dose activity, negative = inhibition, usual class: inhibitors; purified Giardia FBPA; A8B2U2; note: potency is the fitted concentration of half-maximal effect; % is set by controls: 0 for no effect and ±100 for the full control effect; nearly all actives have a fitted effect of over 55% in size
Target sequence (A8B2U2 whole entry, looked up): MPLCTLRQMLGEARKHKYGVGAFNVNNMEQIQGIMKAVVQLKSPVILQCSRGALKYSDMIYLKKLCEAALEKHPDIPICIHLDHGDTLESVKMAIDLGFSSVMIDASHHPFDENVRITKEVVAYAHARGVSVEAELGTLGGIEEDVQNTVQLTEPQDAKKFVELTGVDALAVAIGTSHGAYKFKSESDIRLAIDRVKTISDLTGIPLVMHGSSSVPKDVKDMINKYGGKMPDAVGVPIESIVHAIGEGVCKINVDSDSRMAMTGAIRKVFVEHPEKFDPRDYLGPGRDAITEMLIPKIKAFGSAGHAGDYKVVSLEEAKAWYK
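40 nM FBPA preincubated 10 min at RT with compound (up to 57.5 uM final), then substrate plus GAPDH/TPI/NAD/arsenate coupling and diaphorase/resazurin added. Fluorescence read after 20 min at RT, 525/598 nm.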
Shiga inhibitor: Shiga toxin inhibition | Vero cells, Shiga toxin protein synthesis inhibition reporter | inhibition, % at 38.7 µM | actives 9.2% (n = 290,000); in the data active = inhibition mostly above about 28%, no sharp cut-off; inactive = mostly below about 43%; note: 0% is about no effect
LmPK inh: inhibitors of Leishmania mexicana pyruvate kinase; Potency, µM (titrated, usually from 57.5 µM), for the others: top-dose activity change, negative = inhibition, usual class: inhibitors; AID 1721; actives 0.37% (n = 290,000); purified LmPK, Kinase-Glo ATP luminescence, 1 h; Q27686; note: potency is the fitted concentration of half-maximal effect; % is set by controls: 0 for no effect and ±100 for the full control effect
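0.1 nM LmPK, 0.5 mM PEP, 0.1 mM ADP; 50 mM imidazole pH 7.2, 7 mM MgCl2, 50 mM KCl; 1 h RT. Kinase-Glo luminescence readout, normalized to no-enzyme (full inhibition) and uninhibited wells.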
NS1 function inh: inhibitors of influenza NS1 protein function | Potency, µM (doses to about 46.1 µM), for inactives: top-dose activity, positive = more growth | actives 0.4% (n = 270,000); calls by dose curve; note: potency is the fitted concentration of half-maximal effect; actives are rising curves; nearly all actives have a fitted effect of over 50% in size
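S. cerevisiae expressing influenza A NS1, grown in glucose, washed, then diluted 1:100 into pH 6.0 -URA galactose medium with 23 nl compound. Growth recovery read as OD600; NS1-free strain serves as control.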
Cycloheximide cs: counter-screen for Shiga toxin inhibitors: cycloheximide protein synthesis inhibition; max response, %; AID 2314; cell reporter, cycloheximide protein synthesis inhibition counterscreen; actives 12% (n = 300,000); in the data active = max response mostly above about 13%, no sharp cut-off; inactive = mostly below about 14%; note: read at 38.3 µM for the half of the compounds with a filed dose; 0% is about no effect
NS1 inh valid: validation of influenza NS1 protein function inhibitors | shares compounds with NS1 function inh | influenza NS1 function cell assay, 15-point titration | activity change, negative = inhibition, % at 32.9 µM | 1,400 tested, under 10 active; calls by dose curve; note: 0% is about no effect
* hit, by the source's call; ? = inconclusive; . = no result given; [ ] = dose if it differs, or a comment. Unless noted, calls come from the whole dose curve; as a rule, active = well fitted curve in the direction sought with a large enough effect; inconclusive = small, poorly fitted or top-dose-only effect, or another doubt; inactive = no such curve, though single readings can be large; an effect the other way counts as inactive or inconclusive.

SMILES	Giardia FBPA inh	Shiga inhibitor	LmPK inh	NS1 function inh	Cycloheximide cs	NS1 inh valid
C=CCN1CC(c2nc3ccccc3n2CCOc2ccccc2)CC1=O (centres undefined)	-3.3%	-23.6	-3.9%	?	-3.4	-24.5
CN1CCc2c(sc3c2c(=O)n(-c2ccccc2)c2nnc(SCc4ccc(Cl)cc4)n32)C1	-6.0%	-11.0	3.4%	12.6µM*	-2.1	14.1
Cc1cc(C)cc(N=c2c([N+](=O)[O-])nn(-c3cccc(Cl)c3)n2O)c1	-0.4%	-8.1	1.0%	-3.4%	-3.7	.
O=[N+]([O-])c1ccc(Oc2cnc3ccccc3n2)cc1	-1.3%	83.7	-3.4%	.	30.3	.
CCOC(=O)c1ccc(-n2c(O)c(/C=N/NC(=O)C3COc4ccccc4O3)c3ccccc3c2=O)cc1 (centres undefined)	?	-2.2	0.3%	8.91µM*	-1.2	-2.8
NC[C@H]1O[C@H](n2cnc3c(N)ncnc32)C[C@@H]1O	.	.	.	-3.5%	.	.
Fc1ccc(Nc2nc(-c3cccnc3)nc3ccccc23)cc1	-5.2%	.	.	.	.	.
Cc1cccc(NC(=S)/N=C(\N)Nc2nc(C)c3ccccc3n2)c1	10.5%	49.9	2.8%	10µM*	29.8*	-37.0
O=C(CSCC(=O)N1CCCc2ccccc21)Nc1nc(-c2ccccc2)cs1	0.5%	32.7	2.4%	20µM*	18.4*	-24.7
CC(=O)c1ccc2noc(-c3ccccc3)c2c1	-3.9%	32.8	-5.8%	-6.3%	13.5	.
O=C(COc1ccc(Cl)cc1)NNC(=S)NCc1ccccc1	11.3%	-3.9	0.1%	5.62µM*	0.4	?
COc1ccc(NC(=S)Nc2cccc(S(=O)(=O)N3CCCCC3)c2)cc1	-14.3%	21.0	2.7%	12.6µM*	-1.0	2.1
N#Cc1c(Cl)nc(SCc2ccccc2)nc1-c1ccccc1	-9.5%	33.8	7.3%	?	-3.7	-15.9
COc1cc(C(=O)NCCc2ccc(S(N)(=O)=O)cc2)cc(OC)c1OC	5.0%	-2.4	4.8%	?	-1.7	1.1
O=C(NCc1cccnc1)C1CCCN(S(=O)(=O)c2ccccc2)C1 (centres undefined)	7.0%	-3.7	5.7%	1.58µM*	-1.6	1.7
COc1ccccc1C/C(N)=N/OC(=O)COc1ccc(C)cc1	-5.4%	-6.4	-3.1%	?	1.0	?
COc1ccc(OCC(=O)Nc2ccc(S(=O)(=O)N3CCCCC3)cc2)cc1	0.5%	31.6	2.4%	-53.3%	14.4	.
COc1cccc2sc(N(CCN(C)C)C(=O)c3ccc4c(c3)CCCC4)nc12	-11.4%	27.9	1.4%	-12.8%	-0.9	.
Cn1c(=O)c(-c2ccc(F)cc2)nc2cnc(N3CCOCC3)nc21	5.8%	.	.	.	.	.
COc1ccc(OC)c(NC(=O)COc2ccc(S(=O)(=O)N3CCCC3)cc2)c1	-6.0%	-0.6	0.7%	?	-4.6	-8.2
O=C(COc1cc2oc(=O)c3c(c2cc1Cl)CCC3)N1C[C@H]2C[C@@H](C1)c1cccc(=O)n1C2	-7.8%	1.6	-5.1%	5.9%	-2.9	.
Cn1c(N)c(S(=O)(=O)N2CCN(c3ccccc3Cl)CC2)c(=O)n(C)c1=O	2.0%	-13.4	-10.7%	-2.6%	-1.1	.
O=c1ccc(Cl)n[nH]1	4.0%	23.4	-9.0%	7.94µM*	-1.4	14.2
Cc1ccc(CNC(=O)CCC(=O)Nc2nnc(C(C)C)s2)cc1	-9.2%	8.6	8.2%	2.0%	-2.0	.
O=C1c2cccc3c(N4CCOCC4)c([N+](=O)[O-])cc(c23)C(=O)N1c1cccc2ccccc12	-0.9%	1.1	0.2%	?	-4.0	-1.7
SMILES	Giardia FBPA inh	Shiga inhibitor	LmPK inh	NS1 function inh	Cycloheximide cs	NS1 inh valid
CCOc1ccc(/C=N/NC(=O)Cc2csc(Nc3cccc(C(F)(F)F)c3)n2)cc1	-11.7%	-4.8	2.1%	10µM*	6.6	-26.4
COc1ccc([C@H]2[C@H](C(=O)C(C)(C)C)N3N=Cc4ccccc4C3[C@]23N=C(c2ccccc2)OC3=O)cc1 (some centres undefined)	-10.0%	28.7	2.0%	2µM*	10.9	-9.7
Cc1ccc(Cn2c(SCC(=O)N3CC(=O)Nc4ccccc43)nc3ccccc3c2=O)cc1	-1.0%	-3.5	1.3%	12.6µM*	7.4	5.8
NC(=S)NNC(=O)c1cccc(Cl)c1	-29.9%	-5.9	-3.0%	3.16µM*	5.2	6.6
COC(=O)[C@H]1C[C@@H]1[C@H](NC(=O)[C@H]1C[C@@H]1[C@H](NC(=O)OCc1ccccc1)c1ccccc1)c1ccccc1	-5.6%	4.2	3.1%	10µM*	4.2	-4.9
COc1ccc(C(=O)NCc2ccon2)cc1OC1CCN(C(C)C)CC1	-1.4%	1.9	0.7%	2.2%	-3.1	.
COc1ccc(-c2n[nH]c(C)c2-c2cc(OC)ccc2O)cc1	-9.7%	-25.6	?	3.7%	8.1	.
COc1ccc(C(=O)N2CCCC(Nc3ccc(F)cc3)C2)c(OC)c1 (centres undefined)	.	-6.6	-1.8%	2.3%	1.0	.
COc1ccc(Cc2nnc(NC(C)=O)s2)cc1	3.6%	29.4	-10.1%	2.4%	10.9	.
O=C(N/N=C/c1ccc2c(c1)OCO2)c1cc(-c2ccc(F)cc2)nc2ccccc12	7.8%	91.7*	2.9%	?	50.4*	-0.9
CCOC(=O)c1c(C)[nH]c(C(=O)OCC(=O)Nc2cc(C)ccc2OC)c1C	0.0%	-15.4	7.2%	-0.9%	-3.8	.
CC(=O)Nc1ccc(-c2csc(NC(=O)C3CCN(S(=O)(=O)c4cccs4)CC3)n2)cc1	-5.4%	-11.7	2.0%	12.6µM*	0.9	16.1
CN(C)c1ccc(-c2nc(-n3ccnc3)c3ccccc3n2)cc1	-5.1%	.	.	.	.	.
CCn1c(SCC(=O)O)nnc1-c1cc2c(C)nn(-c3ccccc3)c2s1	8.1%	-14.1	3.5%	?	-4.2	8.0
C[Si](C)(C/C=C/CC[C@H](O)C1=CCCCC1=O)c1ccccc1	-0.2%	.	.	.	.	.
O=C(O)c1cc2c(s1)CCCC2	23.8%	-1.5	-9.3%	-47.9%	-3.0	.
CCc1cc2c(=O)c(-c3nc4ccccc4n3C)c(COCC(=O)O)oc2cc1O	-8.1%	98.1	1.6%	-2.9%	0.6	.
Cc1ccc2nc(NC(=O)CSCc3ccccc3)sc2c1	6.4%	-1.5	2.2%	1.7%	8.1	.
COc1ccc(N(CC(C)C)S(=O)(=O)c2nnc(NC(=O)CC(C)C)s2)cc1	5.3%	6.3	-0.8%	4.5%	-0.8	.
O=C(OCCN1CCOCC1)c1ccccc1	?	8.2	-3.6%	15.0%	2.9	.
